Consider seven compounds from PubChem BioAssay (NCI).

Among the test systems are SK-MEL-2 melanoma; EKVX NSCLC; SN12C renal; UO-31 renal; TK-10 renal; ACHN renal; CAKI-1 renal; CCRF-CEM leukemia; MOLT-4 leukemia; SR leukemia; RPMI-8226 leukemia; OVCAR-8 ovarian; OVCAR-5 ovarian; OVCAR-4 ovarian; SK-OV-3 ovarian; IGROV1 ovarian; OVCAR-3 ovarian; HS 578T breast; NCI/ADR-RES ovarian.
What all share (assay): NCI-60 one-dose screen, 48 h (100 = growth as untreated, 0 = no growth, -100 = all killed)
Holding throughout (details): 10 µM unless noted

About 83,000 compounds went through this panel and 20% of them were active in at least one assay; those are over-represented in the sample as a whole.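 A percent growth of 40 corresponds to 60% growth inhibition; 0 means no net growth; -100 means all cells died. Active threshold: below 10.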 Unmarked numbers belong to inactive results. Activity calls are given as the source filed them.

In the case of `COc1ccc(-c2nn(-c3ccc(Cl)cc3)cc2-c2nc3ccccc3[nH]2)cc1`, the growth was 101% in the assay on SK-MEL-2 melanoma; 85.2% in the assay on EKVX NSCLC; 85.7% in the assay with SN12C renal; 44.4% with UO-31 renal; 91.2% in the assay on TK-10 renal; 89.5% in the assay on ACHN renal. In addition, the growth in the assay with CAKI-1 renal was 92%; with CCRF-CEM leukemia, 99.9%; in the assay with MOLT-4 leukemia, 81.8%; with SR leukemia, 80.3%; in the assay with RPMI-8226 leukemia, 93.9%; in the assay with OVCAR-8 ovarian it was 105%. The growth in the assay on OVCAR-5 ovarian is 110%; with OVCAR-4 ovarian, 88%; in the assay with SK-OV-3 ovarian, 101%; in the assay on IGROV1 ovarian, 71.4%; in the assay on OVCAR-3 ovarian, 94%; with HS 578T breast it was 93%. Also, the growth in the assay with NCI/ADR-RES ovarian was 102%.
Take `CC1=C[C@H]2c3c(c(O)c(O)c4oc5ccccc5c(=O)c34)[C@H](c3cc(O)c(O)c4oc5ccccc5c(=O)c34)[C@H]2C(C)(C)C1`: the growth with SK-MEL-2 melanoma was 0.0517% (active); with EKVX NSCLC, 18.7%; with SN12C renal it was 7.6% (active); in the assay on UO-31 renal, -74% (active); with TK-10 renal, 23.1%; in the assay with ACHN renal, 6.36% (active). Moreover, the growth in the assay on CAKI-1 renal was -24.7% (active); in the assay on CCRF-CEM leukemia it was 5.39% (active); in the assay with MOLT-4 leukemia, 2.9% (active); in the assay with SR leukemia, 0.353% (active); in the assay on RPMI-8226 leukemia, 15.2%; in the assay with OVCAR-8 ovarian, 1.23% (active). Moreover, the growth with OVCAR-5 ovarian is 25.8%; in the assay on OVCAR-4 ovarian, 1.7% (active); with SK-OV-3 ovarian, -14.1% (active); in the assay on IGROV1 ovarian it was -4.25% (active); in the assay on OVCAR-3 ovarian it was 10.4%; in the assay with HS 578T breast, -4.62% (active). Also, in the assay with NCI/ADR-RES ovarian, the growth was 23.9%.
`CC1=C[C@H]2c3c(c(O)c(O)c4oc5cc(O)ccc5c(=O)c34)[C@H](c3cc(O)c(O)c4oc5cc(O)ccc5c(=O)c34)[C@H]2C(C)(C)C1`: the growth with SK-MEL-2 melanoma is 44.8%; with EKVX NSCLC, 51.1%; with SN12C renal, 28.7%; in the assay on UO-31 renal, 46.5%; in the assay on TK-10 renal it was 56%; with ACHN renal, 37.9%. For the same compound, the growth in the assay on CAKI-1 renal was 40.3%; in the assay on CCRF-CEM leukemia, 27.1%; with MOLT-4 leukemia, 25.3%; with SR leukemia, 24.6%; in the assay with RPMI-8226 leukemia it was 29.5%; with OVCAR-8 ovarian, 25.4%. For the same compound, the growth with OVCAR-5 ovarian is 59.1%; in the assay on OVCAR-4 ovarian, 56%; with SK-OV-3 ovarian, 59.7%; with IGROV1 ovarian it was 21.4%; in the assay with OVCAR-3 ovarian, 46.4%; in the assay on HS 578T breast, 22.4%. In the assay with NCI/ADR-RES ovarian, the growth is 101%.
On to `COc1cc(/C=C/C(=O)c2cccnc2Nc2ccc(F)cc2)cc(OC)c1OC`, for which the growth with SK-MEL-2 melanoma is 27.5%; in the assay on EKVX NSCLC it was 69.5%; in the assay with SN12C renal, 16.2%; with UO-31 renal it was 75.6%; with TK-10 renal, 77.8%; in the assay with ACHN renal, 45.7%. Besides, the growth in the assay on CAKI-1 renal is 51.6%; with CCRF-CEM leukemia, -10.6% (active); in the assay on MOLT-4 leukemia, 5.4% (active); in the assay with SR leukemia, 2.85% (active); in the assay on RPMI-8226 leukemia, 1.24% (active); in the assay on OVCAR-8 ovarian, 1.62% (active). In addition, the growth is 35.8% with OVCAR-5 ovarian; 61.6% in the assay with OVCAR-4 ovarian; 42% with SK-OV-3 ovarian; 91.7% in the assay on IGROV1 ovarian; 16.1% in the assay on OVCAR-3 ovarian; 24.9% in the assay on HS 578T breast. Further, in the assay on NCI/ADR-RES ovarian, the growth is 8.54% (active).
`O=C1c2ccccc2C(=O)c2c1ccc1[nH]c(-c3cccs3)nc21`: the growth was 107% with SK-MEL-2 melanoma; 71.7% in the assay with EKVX NSCLC; 73.4% in the assay with SN12C renal; 58.6% in the assay on UO-31 renal; 87.3% in the assay on TK-10 renal; 66.5% with ACHN renal. For the same compound, the growth with CAKI-1 renal is 82%; in the assay on CCRF-CEM leukemia, 88.4%; with MOLT-4 leukemia, 70.1%; with SR leukemia it was 37.4%; with RPMI-8226 leukemia, 63.7%; in the assay on OVCAR-8 ovarian it was 81.5%. The growth with OVCAR-5 ovarian was 88.5%; in the assay on OVCAR-4 ovarian it was 102%; in the assay on SK-OV-3 ovarian it was 107%; with IGROV1 ovarian, 89.7%; in the assay on OVCAR-3 ovarian, 82.8%; in the assay with HS 578T breast it was 99.2%. For the same compound, the growth in the assay with NCI/ADR-RES ovarian was 78.7%.
Take `Cc1ccccc1COc1ccc(-c2ccnn2-c2ccc(Cl)cc2)cc1`: the growth in the assay on SK-MEL-2 melanoma is 39.2%; in the assay on EKVX NSCLC, 77%; in the assay with SN12C renal it was 67.6%; with UO-31 renal, 74.4%; with TK-10 renal, 83.8%; in the assay on ACHN renal, 77.6%. The growth in the assay on CAKI-1 renal was 59.7%; in the assay with CCRF-CEM leukemia, 42.4%; with MOLT-4 leukemia it was 26.3%; in the assay with SR leukemia, 33.8%; in the assay with RPMI-8226 leukemia it was 77.6%; with OVCAR-8 ovarian, 75.3%. Also, the growth is 91.7% with OVCAR-5 ovarian; 85.7% in the assay with OVCAR-4 ovarian; 63.7% with SK-OV-3 ovarian; 57.5% in the assay with IGROV1 ovarian; 26.6% in the assay with OVCAR-3 ovarian; 60.9% in the assay with HS 578T breast. For the same compound, the growth with NCI/ADR-RES ovarian was 38%.
Regarding `Cc1nn(-c2cc(=O)[nH]c3ccc(Cl)cc23)c(N)c1C#N`, the growth in the assay on SK-MEL-2 melanoma was 100%; in the assay on EKVX NSCLC it was 92.3%; in the assay on SN12C renal, 102%; with UO-31 renal it was 70.7%; with TK-10 renal, 133%; with ACHN renal, 99%. Further, the growth is 85.8% with CAKI-1 renal; 101% in the assay on CCRF-CEM leukemia; 110% with MOLT-4 leukemia; 121% in the assay on SR leukemia; 97.7% with RPMI-8226 leukemia; 91.6% in the assay with OVCAR-8 ovarian. Also, the growth in the assay on OVCAR-5 ovarian was 99.3%; in the assay on OVCAR-4 ovarian, 89.2%; in the assay on SK-OV-3 ovarian, 102%; in the assay on IGROV1 ovarian, 73.1%; with OVCAR-3 ovarian, 105%; in the assay with HS 578T breast, 103%. Moreover, in the assay on NCI/ADR-RES ovarian, the growth was 97.4%.
